High-throughput results as filed in PubChem BioAssay.
Marburg entry inh: qHTS for inhibitors of binding or entry into cells for Marburg Virus | Potency, µM (highest dose often 37.8 µM), for the others: top-dose activity change, negative = inhibition, hits mostly inhibitors | Marburg virus pseudotyped entry inhibition, cell reporter | 1.8% of 300,000 active; calls by dose curve; tested in HEK293 cells; further: potency means the concentration at half of the fitted maximal effect
Vaccinia mCherry: qHTS for Stage-Specific Inhibitors of Vaccinia Orthopoxvirus: mCherry Reporter Primary qHTS; Vaccinia virus mCherry reporter infection, fluorescence; Potency, µM (doses to about 36.5 µM), for inactives: at the highest dose activity change, negative = inhibition, usual class: inhibitors; 0.63% of 310,000 active; AID 720579, 2013; calls by dose curve; tested in A549 cells; further: potency means the concentration at half of the fitted maximal effect; nearly all actives have a fitted effect of over 35% in size
HCMV antiviral: qHTS Assay for inhibitors of the human cytomegalovirus (HCMV); HFF cells, HCMV-luciferase reporter, 72 h; hits give low values; 4.5% of 410,000 active; activity change, negative = inhibition, % at 57.5 µM; in the data active means activity change below about -60%; inconclusive means no clear call, values can overlap the other calls; inactive means above about -39%
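Human foreskin fibroblasts infected with luciferase-reporter HCMV at MOI 1 PFU/cell, compounds at two doses. Luciferase measured 72 h post infection; normalized to buffer-only basal and Salinomycin (10uM) controls.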
VACV Venus inh: qHTS for Stage-Specific Inhibitors of Vaccinia Orthopoxvirus: Venus Reporter Primary qHTS; Potency, µM (doses to about 36.5 µM), for the others: at the highest dose activity change, negative = inhibition, usual class: inhibitors; Vaccinia virus Venus reporter expression, fluorescence; AID 720580, 2013; 0.46% of 330,000 active; calls by dose curve; tested in A549 cells; further: potency means the concentration at half of the fitted maximal effect; nearly all actives have a fitted effect of over 30% in size
FMDV antiviral: High Throughput Screening for Foot and Mouth Disease Virus Antivirals; FMDV antiviral cell-based qHTS; Potency, µM (titrated, usually from 57.9 µM), for inactives: at the highest dose activity change, negative = inhibition, actives largely listed as inhibitors; 1.2% of 410,000 active; AID 1159524, 2015; calls by dose curve; tested in HEK293T cells; further: read-out not given here; potency means the concentration at half of the fitted maximal effect; nearly all actives have a fitted effect of over 45% in size
LASV entry inh: qHTS for Inhibitors of binding or entry into cells for Lassa Virus; AID 540256, 2011; Lassa virus pseudotype entry inhibition, cell reporter; 1.2% of 300,000 active; Potency, µM (top dose mostly 37.9 µM), inactives show top-dose activity change, negative = inhibition, hits mostly inhibitors; calls by dose curve; tested in HEK293 cells; further: potency means the concentration at half of the fitted maximal effect; nearly all actives have a fitted effect of over 50% in size
Numbers without * were called inactive; i = inactive; u = inconclusive; x = no result given; ! = a repeat was not active; [ ] = another dose, or the depositor's remark. This is a sample that favours compounds with a hit; in the whole collection about 6.5% have one here. On the % scale 0 is the no-effect control and ±100 the full control effect.

SMILES	Marburg entry inh	Vaccinia mCherry	HCMV antiviral	VACV Venus inh	FMDV antiviral	LASV entry inh
CCCNC(=O)c1ccc(-n2c(-c3ccccc3)cc3c2CCC(C)C3)cc1 (configuration not stated)	x	-28.5%	-99.2*	-25.7%	u	u
CCOc1ccc(OCC)c(NC(=O)CSc2nc3c(c(=O)n(C)c(=O)n3C)n2C(C)C)c1	u	-24.5%	-62.5*	-20.1%	x	u
Cc1cccc(CNC(=O)c2cnn(-c3ncc4c(n3)-c3ccccc3CC4)c2C2CC2)n1	x	u	x	u	3.6%	x
CCc1ccccc1Nc1nc(N)nc(COC(=O)CCC(=O)c2ccc(F)cc2)n1	u	-12.0%	x	5.4%	6.4%	10µM*
Cc1ccc(C(=O)N[C@@H](C)CN2C3=NC[C@@H](Cc4ccccc4)N3C[C@H]2Cc2ccc(O)cc2)cc1Br	x	u	10.6	u	u	x
N#Cc1cccc(NC(=O)C2CCN(S(=O)(=O)c3ccc4[nH]c(=O)ccc4c3)CC2)c1	x	8.3%	7.8	2.3%	-23.2%	u
COc1ccc2c(c1)/C(=C\c1cccc(/C=C3/C(=O)Nc4ccc(OC)cc43)n1)C(=O)N2	1.58µM*	-5.2%	-98.0*	-15.4%	7.08µM*	2.82µM*
Cc1c(-c2nsc(NC(=O)c3cccs3)n2)nnn1-c1ccc(Br)cc1	x	-32.1%	-92.0*	u	34.6%	u
Nc1ccn(C2OC(COP(=O)(O)O)C(O)C2O)c(=O)n1 (configuration not stated)	u	31.6µM*	-96.9*	u	-16.8%	-14.9%[46.1 µM]
COc1ccc(OC)c2c1C(=O)c1ccccc1C2=O	0.3%	-4.9%	18.9	76.8%	-3.3%	-10.0%
CN(Cc1ccccc1)C(=O)c1ncn(C)c1C(=O)N(C)Cc1ccccc1	x	-4.3%	-4.2	-7.5%	-6.3%	x
COc1ccc([C@H]2CC(=O)C=C(c3cccc(C(C)C)c3)C2)cc1OC	x	u	-26.6	u	25.1µM*	x
Cc1cccc(NC(=O)CSc2nc3c([nH]c4ccccc43)c(=O)n2-c2ccc(F)cc2)c1C	x	-15.2%	-33.6	u	-21.8%	u
Cc1ccnc(NC(=O)CS(=O)(=O)Cc2ccccc2)c1	26.6%	-1.6%	-99.3*	-4.6%	34.0%	-7.4%
CCOC(=O)C1=Nc2ccccc2C1=[N+]=[N-]	u	u	-100.4*	u	-0.5%	u
COc1cccc(-c2cc3nc(C)cc(N4CCN(C(=O)c5ccoc5)CC4)n3n2)c1	x	i	-15.2	-16.6%	-27.3%	x
Cc1ccc(NS(=O)(=O)c2ccc(-n3cccn3)cc2)cc1C	-15.2%[46.1 µM]	-29.2%	-92.9*	-13.7%	13.9%	-14.8%[46.1 µM]
O[C@H](c1ccc(F)cc1)[C@H](c1ccccc1)N1CCOCC1	9.5%	x	x	x	x	x
Cc1ccccc1CCNC(=O)CCn1nc(C)c2c(C)n(-c3ccccc3)nc2c1=O	x	x	-60.4*	x	-18.6%	x
Cc1ccc2nc(-c3ccc(N)cc3)sc2c1	3.55µM*	u	-32.7	u	8.91µM*	u
Clc1ccc(CSc2nnc(Cn3cnc4ccccc43)o2)cc1	u	-27.2%	-81.2*	u	u	u
COc1cc(CNc2nnnn2C)ccc1OCc1ccc(F)cc1Cl	x	-20.5%	-25.9	-5.5%	0.2%	x
CCn1nnnc1NCc1ccc(OCc2ccc(F)cc2Cl)c(OC)c1	10µM*	u	-12.7	-13.3%	-25.3%	u
Cc1ccc(-c2cc(C(=O)N3CCOCC3)no2)cc1	2µM*	-8.6%	-61.4*	-8.4%	-67.9%	x
O=C(c1cc2ccc3cccnc3c2[nH]1)N1CCCCC1	x	-5.2%	-67.2*	-12.5%	-48.9%	4.9%[46.1 µM]
COc1ccc(CNC(=O)c2cc3cc(OC)ccc3oc2=O)cc1	u	-26.4%	-104.1*!	-21.4%	-15.0%	u
